PubChem BioAssay (NCATS)
Results filed as inconclusive are left out. Entries that show only a call come without a potency. Active and inactive are the calls of the source. Calls come from the whole dose curve; as a rule, active = well fitted cell-killing curve with a large enough effect; inconclusive = small, poorly fitted or top-dose-only effect, or effect the other way; inactive = flat fitted curve, though single readings scatter.

Columns and labels:
Assay in all cases: Primary qHTS to identify gynecologic anti-cancer compounds using libraries of approved drugs and bioactive compounds (AID 1345084); note: nearly all actives have a fitted effect of over 55% in size
Details in all cases: Gynecologic cancer cell panel viability, ATPlite luminescence, 48 h; series mostly up to 57.5 µM
PA-1 = test system: PA-1
How it was run: (§1)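 Cell viability after 48 h drug treatment, ATPlite luminescence readout; five doses.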

SKOV3 = test system: SKOV3
How it was run: as §1

Tov-21-G = test system: Tov-21-G
How it was run: as §1

Tov112D = test system: Tov112D
How it was run: as §1
Potency is the fitted concentration of half-maximal effect.

Row | SMILES | Potency (PA-1) | Potency (SKOV3) | Potency (Tov-21-G) | Potency (Tov112D) | activity change, negative = cytotoxicity (PA-1) | activity change, negative = cytotoxicity (SKOV3) | activity change, negative = cytotoxicity (Tov-21-G) | activity change, negative = cytotoxicity (Tov112D)
1 | CN1CCC[C@@H]1Cc1c[nH]c2ccc(Nc3ncccc3[N+](=O)[O-])cc12 | inactive | inactive | inactive | inactive | – | – | – | –
2 | CCCCCCn1c(=O)c(C(=O)Nc2ccc(C(=O)OCCC)cc2)c(O)c2ccccc21 | – | – | – | – | 1.75% [at 11.6 µM] (inactive) | -0.233% [at 11.6 µM] (inactive) | 0.105% [at 11.6 µM] (inactive) | 27% [at 11.6 µM] (inactive)
3 | C=C1[C@@H]2CC[C@@]3(C)[C@H](c4ccoc4)OC(=O)C[C@]13O[C@H]1CC(=O)C(C)(C)[C@H](C(OC(C)=O)C(=O)OC)[C@]12C (some centres undefined) | inactive | inactive | inactive | inactive | – | – | – | –
4 | CC(=O)OC1CC(O)C(C)(C)C2CC(OC(C)=O)C3(C)C(CCC4(C)C(c5ccoc5)C(=O)C5OC543)C12C (centres undefined) | inactive | inactive | inactive | inactive | – | – | – | –
5 | C/C=C(\C)C(=O)OC1C(C)OC(OC2C(C)OC(OC3CCC4(C)C(=CCC5C4CCC4(C)C(C(C)OC6OC(COC7OC(CO)C(O)C(O)C7O)C(O)C(O)C6O)CCC54O)C3)CC2OC)C(O)C1OC (centres undefined) | – | – | – | – | 9.3% [at 11.6 µM] (inactive) | -10% [at 11.6 µM] (inactive) | 3.11% [at 11.6 µM] (inactive) | -0.387% [at 11.6 µM] (inactive)
6 | CC(=O)O[C@H]1C[C@@H](OC(C)=O)C(C)(C)C2C[C@@H](O)[C@]3(C)C(CC[C@@]4(C)[C@H](C5=CC(=O)OC5O)C[C@H]5O[C@]543)[C@]21C (some centres undefined) | inactive | inactive | inactive | inactive | – | – | – | –
7 | C[C@H]1O[C@@H](O[C@H]2C[C@@H](O)[C@]3(CO)C4C(CC[C@]3(O)C2)[C@@]2(O)CC[C@H](C3=CC(=O)OC3)[C@@]2(C)C[C@H]4O)[C@@H](O)[C@@H](O)[C@H]1O (some centres undefined) | 562 nM (active) | 224 nM (active) | 178 nM (active) | 112 nM (active) | – | – | – | –
8 | COC1=CC(=O)O[C@@H](CCc2ccccc2)C1 | inactive | inactive | inactive | inactive | – | – | – | –
9 | CCC(C)(OC(C)=O)C(=O)O[C@H]1[C@H](OC(C)=O)C[C@@H]2[C@@](C)([C@@H]3C[C@H]4C=CO[C@H]4O3)[C@H](C)C[C@H](OC(C)=O)[C@@]2(COC(C)=O)[C@@]12CO2 (some centres undefined) | inactive | inactive | inactive | inactive | – | – | – | –
10 | C/C=C(\C)C(=O)OC1CC2C(C)(C)OC(=O)CC(OC(C)=O)C2(C)C2CC(OC(=O)C(C)C)C3(C)C(c4ccoc4)CC4OC43C12C (centres undefined) | inactive | inactive | inactive | inactive | – | – | – | –
11 | C[C@H]1C(=O)O[C@H]2[C@H](O)[C@]34C5OC(=O)[C@]3(O[C@@H]3OC(=O)[C@H](O)C34[C@H](C(C)(C)C)[C@H]5O)C12O (some centres undefined) | inactive | inactive | inactive | inactive | – | – | – | –
12 | CC(=O)OC12C(O)C(C)C3(O)C4C=C(C)C(=O)C4CC(CO)=CC3C1C2(C)C (centres undefined) | inactive | inactive | inactive | inactive | – | – | – | –
13 | CC(C)=C1CC[C@]23CO[C@H](C2)[C@@](O)(C(=O)O)CCC13 (some centres undefined) | inactive | inactive | inactive | inactive | – | – | – | –
14 | N#CC(OC1OC(COC2OC(CO)C(O)C(O)C2O)C(O)C(O)C1O)c1ccccc1 (centres undefined) | inactive | inactive | inactive | inactive | – | – | – | –
15 | CN1C(=O)c2ccccc2NC(=O)C1Cc1ccccc1 (centres undefined) | inactive | inactive | inactive | inactive | – | – | – | –
16 | COc1cc(CCNCc2ccccc2O)c(OC)cc1C#N | inactive | inactive | inactive | inactive | – | – | – | –
17 | COC(=O)C12C(=O)C(C)(O)C(=O)C1(C)C(C)=CC1C34CCC(OC3=O)C(C)(CO)C4CCC12C (centres undefined) | inactive | inactive | inactive | inactive | – | – | – | –
18 | CC(=O)OC1CC(O)C2(C)C(CC(OC(C)=O)C3(C)C2CCC2(C)C(c4ccoc4)C(=O)C4OC423)C1(C)C (centres undefined) | inactive | inactive | inactive | inactive | – | – | – | –
19 | CC1=C2C[C@H]3[C@@H](CC=C4C[C@@H](O)CC[C@@]43C)[C@@H]2CC[C@]12O[C@@H]1C[C@H](C)CN[C@H]1[C@H]2C | inactive | inactive | inactive | inactive | – | – | – | –
20 | CC(CCc1ccc(O)cc1)O[C@@H]1O[C@H](CO[C@H]2OC[C@](O)(CO)[C@H]2O)[C@@H](O)[C@H](O)[C@H]1O (some centres undefined) | inactive | inactive | inactive | inactive | – | – | – | –
21 | C/C=C(\C)C(=O)O[C@H]1[C@H](OC(C)=O)[C@]2(CO)[C@H](O)[C@H](O)[C@]3(C)C(=CCC4[C@@]5(C)CC[C@H](O[C@@H]6O[C@H](C(=O)O)[C@@H](O)[C@H](O[C@@H]7OC[C@H](O)[C@H](O[C@@H]8OC[C@H](O)[C@H](O)[C@H]8O)[C@H]7O)[C@H]6O[C@@H]6O[C@H](CO)[C@@H](O)[C@H](O)[C@H]6O)C(C)(C)C5CC[C@]43C)[C@@H]2CC1(C)C (some centres undefined) | – | – | – | – | -1.59% [at 6.55 µM] (inactive) | 6.49% [at 6.55 µM] (inactive) | 19.4% [at 6.55 µM] (inactive) | 8.32% [at 6.55 µM] (inactive)
